Luciferase inh: blocks Photinus pyralis firefly luciferase activity | purified firefly luciferase, luminescence, 8 min | AID 411 | P08659 | actives 2.2% (n = 72,000) | Potency, µM (series often up to 57.1 µM), for inactives: at the highest dose activity change, negative = inhibition, usual class: inhibitors; active = well fitted inhibition curve with a large enough effect; inconclusive = small, poorly fitted or top-dose-only effect; also: % is scaled to controls: 0 for no effect and ±100 for the full control effect; nearly all actives have a fitted effect of over 40% in size
Target sequence (P08659 whole entry, looked up): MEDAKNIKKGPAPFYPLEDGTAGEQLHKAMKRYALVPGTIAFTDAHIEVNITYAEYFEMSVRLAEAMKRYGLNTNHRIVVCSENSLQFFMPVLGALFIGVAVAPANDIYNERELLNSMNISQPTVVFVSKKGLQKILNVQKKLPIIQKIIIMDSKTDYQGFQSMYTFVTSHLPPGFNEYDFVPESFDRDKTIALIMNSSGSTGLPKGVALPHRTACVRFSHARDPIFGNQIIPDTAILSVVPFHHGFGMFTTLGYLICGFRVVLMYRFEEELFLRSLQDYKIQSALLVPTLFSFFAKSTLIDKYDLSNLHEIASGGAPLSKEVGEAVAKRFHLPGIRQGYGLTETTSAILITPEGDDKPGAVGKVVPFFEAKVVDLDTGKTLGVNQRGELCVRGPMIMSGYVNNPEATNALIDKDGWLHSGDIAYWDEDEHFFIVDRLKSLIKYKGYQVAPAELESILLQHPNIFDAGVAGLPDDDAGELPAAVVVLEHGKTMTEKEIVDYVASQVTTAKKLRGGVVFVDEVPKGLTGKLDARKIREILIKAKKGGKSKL
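Substrate buffer containing 10 uM ATP (pH 7.2 imidazole, Mg2+, KCl, detergent, BSA) is dispensed, compound pinned in, then luciferase/luciferin detector mix added. After 8 min at ambient temperature, light output is measured.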
GBA mod: human lysosomal glucosylceramidase modulation | P04062 | purified enzyme, resorufin glucoside fluorescence (screen aimed at inhibitors), 20 min | Potency, µM | actives 1.1% (n = 48,000); in the data active = potency below about 15 µM; inconclusive = mostly about 16 µM to 33 µM;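 also: the screen sought inhibitors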
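Compounds titrated against 0.2 nM normal enzyme, 30 uM resorufin beta-D-glucopyranoside substrate, citrate/phosphate buffer with taurocholate and tween-20, pH 5.9. Reaction ran 20 min at room temperature; fluorescence (Ex 548/Em 600) gave AC50.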
PK Bst: pyruvate kinase (B. stearothermophilus) modulation. actives 1.2% (n = 51,000). Potency, µM. purified pyruvate kinase, luminescence ATP production; ribose 5-phosphate activator present at AC10; in the data active = potency below about 11 µM; inconclusive = mostly about 12 µM to 25 µM;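 the screen sought inhibitors and activators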;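 also: scaled between full activation by ribose 5 phosphate and full inhibition by luteolin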
* marks the source's active call; other numbers are inactive results; i = inactive; u = inconclusive; x = no result given; [ ] = remark or other dose. The list is not random: actives were taken first. Their share in the collection is about 3.4%. Potency is read from the fitted curve at half-maximal effect.

SMILES	Luciferase inh	GBA mod	PK Bst
CCOC(=O)c1c(NC(=O)Cc2cccs2)sc(C)c1C	1.8%	x	x
CCOC(=O)c1c(NC(=O)c2ccn(CC)n2)sc2c1CCCC2	0.4%	i	>57
Cc1ccc2oc(-c3ccco3)nc2c1	25.1µM*	>76.9	x
O=C(O)[C@@H]1CCN(Cc2oc(CO)cc(=O)c2O)C1	2.6%[11.4 µM]	x	x
O=C(CNC(=O)c1ccco1)OCC(=O)c1ccc2c(c1)CCCC2	2µM*	>76.9	>57
O=C(c1ccc(Cl)cc1)N1CCCCC(Sc2nnc(-c3ccc4c(c3)OCO4)o2)C1=O (configuration not stated)	12.6µM*	>76.9	x
O=C(c1cccc(F)c1)N1CCC2(CCCN(Cc3nccs3)C2)CC1	0.9%[11.4 µM]	x	x
O=C(O)CSc1ccc(N=C=S)cc1	1.5%[11.4 µM]	x	x
CN1CCc2ccccc2[C@@H]1Cc1ccccc1NC(=O)c1sc2ccccc2c1Cl	-2.7%[11.4 µM]	x	x
Cc1cccc(OCC(=O)Nc2cccc(O)c2)c1	-10.5%	>76.9	x
CN1CCN(c2ncc3nc(-c4cccs4)c(=O)n(CCc4ccccc4)c3n2)CC1	0.2%[11.4 µM]	x	x
Cc1ccc(C)c(OCCCC(=O)Nc2ccc(N3CCOCC3)cc2)c1	-1.0%	>76.9	>57
COc1cccc(C=Nc2cc(C)on2)c1O	1.6%	>76.9	x
Cc1cccc(NC(=O)CN2CCN(CC(=O)Nc3cccc(C)c3)CC2)c1	-0.3%	x	x
Cc1cc(C)c2c(=O)n(CC(=O)NCCCN3CCN(c4ccccc4F)CC3)sc2n1	12.6µM*	x	x
CC/C=C\CC[C@H](O)C1=CCCCC1=O	2.5%[11.4 µM]	x	x
COc1ccc(C(=O)Nc2cccc(OC)c2)cc1	7.94µM*	x	x
O=C(Nc1ccc(F)cc1)C1CCCCC1	-1.2%	>76.9	>57
O=C(O)c1c[nH]c2cc(OCc3ccccc3)ccc2c1=O	2.9%[11.4 µM]	x	x
CS(=O)(=O)Nc1cccc(-c2nccc(-n3ccnc3)n2)c1	-0.4%[2.29 µM]	x	x
CCOCC(=O)Nc1nc2ccc(OCC)cc2s1	-29.1%	>76.9	i
O=S(=O)(O)c1ccc2c(N=Nc3c(O)ccc4ccccc34)cccc2c1	-7.1%[11.4 µM]	x	x
CCSc1nnc(NC(=O)c2cccs2)s1	-1.7%	x	x
O=C(CN1CCN(c2nc(-c3ccc(F)cc3)cs2)CC1)Nc1ccc2c(c1)OCO2	2.3%	>76.9	>57
COc1ccccc1N1CCN(C(=O)CSc2ncccc2-c2nc3ccccc3[nH]2)CC1	u	>76.9	i
SMILES	Luciferase inh	GBA mod	PK Bst
O=C(Nc1ccc2c(c1)OCO2)c1c(F)c(F)c(F)c(F)c1F	0.9%	>76.9	>57
CCCn1c(=O)c(C(=O)Nc2ccccc2C(=O)OC)c(O)c2ccccc21	-0.5%	14.5*	>57
Cc1cccc(-n2ncc3c(N)ncnc32)c1	-14.9%	>76.9	x
Cc1ccc(NC(=O)NC2=N/C(=C(/C#N)C(=O)N3CCCC3)c3ccccc32)cc1	-3.0%	9*	u
O=C(N/N=C\c1cccc(O)c1)c1ccncc1	-1.5%[11.4 µM]	x	x
CN1CCN(Cc2nc(N)nc(Nc3ccc4c(c3)OCCO4)n2)CC1	-3.2%	>76.9	>57
CCOC(=O)c1ccccc1NC(=O)c1c(O)c2ccccc2n(CC)c1=O	0.1%	x	>57
CS(=O)(=O)c1ccc2nc(NC(=O)C3COc4ccccc4O3)sc2c1 (configuration not stated)	u	>76.9	x
O=S(=O)(NC1CCCCCC1)c1cccc2cccnc12	2.8%	>76.9	11*
COc1ccc(N2CCN(C(=O)CNC(=O)Cn3c(C)cc4ccccc4c3=O)CC2)cc1	2.6%	>76.9	>57
CN1C(=O)CC(n2c(CO)nc3ccccc32)C1=O (configuration not stated)	-0.6%	>76.9	>57
Cn1c(=O)c(CCc2ccccc2)nc2cnc(Oc3ccccc3)nc21	0.0%[11.4 µM]	x	x
Cc1cc(C)c2c(=O)n(CC(=O)NCCCN3CCOCC3)sc2n1	12.6µM*	x	x
CCC(C)c1ccc2oc(-c3ccc(NC(=O)c4ncn[nH]4)cc3)nc2c1 (configuration not stated)	u	>76.9	>57
CCOC(=O)C1CCCN(C(=O)N2CCOCC2)C1 (configuration not stated)	0.7%	x	x
COC(=O)c1ccc(-c2nc3ccc(C)cc3o2)cc1	u	>76.9	3.31*
CCN1C(=O)[C@H]2[C@H]3[C@H](O)[C@H](O)C/C(=N/O[C@@H](C)c4cn([C@H](CO)Cc5ccccc5)nn4)[C@@H]3CC[C@@H]2C1=O	0.9%[11.4 µM]	x	x
N[C@@H](Cc1c[nH]c2ccccc12)C(=O)NCC(=O)O	1.4%[11.4 µM]	x	x
COCn1c(-c2ccc(OC)c(OC)c2)nc2ccccc21	15.8µM*	x	x
O=C(Oc1ccc(-c2cn3c(n2)SCC3)cc1)c1ccccc1	12.6µM*	u	x
O=C(O)CSc1ccn(Cc2ccccc2)c1	0.2%[11.4 µM]	x	x
O=C(O)c1ccccc1NS(=O)(=O)c1cccc2cccnc12	-0.3%	>76.9	9.09*
COc1nc(-c2ccccc2)ccc1-c1noc(-c2ccc(F)cc2)n1	1.9%	>76.9	>57
COc1ccc(C(=O)Nc2ccc(OC)c(OC)c2)cc1	25.1µM*	>76.9	i
CCOC(=O)CCN1C(=O)[C@H]2[C@H]3[C@H](O)[C@H](O)C/C(=N/OC/C=C(\C)CCC=C(C)C)[C@H]3CC[C@@H]2C1=O	0.2%[11.4 µM]	x	x
SMILES	Luciferase inh	GBA mod	PK Bst
Cc1c2ccccc2c(CSC(=N)N)c2ccccc12	4.3%[11.4 µM]	x	x
Cc1ccc(NC(=O)c2ccccc2)s1	7.94µM*	>76.9	8.29*
Oc1ccccc1C1=Nc2nc3ccccc3n2C(c2ccccc2)C1 (configuration not stated)	u	14.9*	x
CN(C)S(=O)(=O)c1ccc(C(=O)Nc2ccccn2)cc1	-14.6%	x	x
CC(C)NC(=O)N1CC2(CCN(C(=O)c3ccncc3)CC2)C1	1.7%[11.4 µM]	x	x
CC(=O)Oc1cc(OC(C)=O)c2c(=O)cc(-c3ccc(OC(C)=O)c(OC(C)=O)c3)oc2c1	-9.3%[11.4 µM]	x	x
Cc1ccc(C(=O)Cn2nnc(-c3ccccc3-n3cnnn3)n2)cc1	0.3%	>76.9	4.67*
CC(=O)c1ccc(C(=O)Nc2ccc(N3CCOCC3)cc2)cc1	0.9%	x	x
COC(=O)c1sc(NC(=O)c2ccoc2C)nc1C	-7.8%	>76.9	>57
Clc1ccc(-n2ncc3c(NCc4ccco4)ncnc32)cc1	3.98µM*	x	7.61*
N#Cc1ccccc1NC(=O)c1ccccc1OCC(=O)Nc1ccc2c(c1)oc1ccccc12	3.3%	11.2*	>57
COc1ccccc1-c1nc(C#N)c(N2CCN(c3ccccc3)CC2)o1	2.2%	10.1*	x
CCN1CCN(C(=O)Nc2ccc(Cc3ccc(NC(=O)N4CCN(CC)CC4)cc3)cc2)CC1	12.6µM*	x	x
CCc1ccc2oc(-c3cc(N=Cc4cccc(OC)c4O)ccc3O)nc2c1	1.26µM*	>76.9	1.35*
Cc1[nH]n2c(=O)c(C#N)c(-c3ccccc3)nc2c1-c1ccccc1	-2.4%	>76.9	>57
Cc1ccc(-c2nc(-c3cccnc3)no2)c(C)c1	12.6µM*	x	u
Cc1ccc(-c2nc3c(=O)n(C)c4ccccc4c3o2)cc1	-6.7%	>76.9	0.175*
O=C(Cn1nnc(-c2ccccc2-n2cnnn2)n1)NCc1ccccc1	-0.1%	>76.9	>57
COc1ccccc1CN1CC2(CCN(C(=O)c3cccc(F)c3)CC2)C1	-1.1%[11.4 µM]	x	x

Screens from PubChem BioAssay.
